Source: PubChem BioAssay
Calls of active or inactive are those of the source.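 Rule for the calls, unless noted: active = compound raises GLP1 secretion from the human gut endocrine cells, with no numeric limit stated; inactive = the rest.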

Legend:
[1] = stimulators of nuclear beta-catenin in C2C12, primary screen, imaging, WNT3A-conditioned medium, mouse C2C12, NPC library (AID 1117326; in the data active = nuclear beta-catenin stimulation mostly above about 4.2%, no sharp cut-off; inactive = mostly below about 10%; note: reference of the scale not given here); conditions: stronger effect = higher value
[2] = stimulators of insulin release from INS-1E, primary screen, cell-based, 5 mM glucose, NPC library (AID 1117329;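 active = compound raises insulin release from rat beta cells at 5 mM glucose, no numeric limit stated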; note: reference of the scale not given here); conditions: rat INS-1E insulin secretion, at 10 µM, stronger effect = higher value
[3] = growth inhibition of GSK3B-pretreated HCT116 cells – cell-based, CellTiter-Glo, 0.2 to 20 µM (AID 1117336;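 active = compounds lowering colon cancer cell viability after pretreatment blocking the GSK3B kinase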); conditions: HCT116 viability after GSK3B inhibitor, at 20 µM, stronger effect = higher value
[4] = inhibition of endothelial tube formation, primary screen, imaging, VEGF stimulated, CD31 staining, tube area, NPC library (AID 1117340;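 active = compound that reduces growth-factor-driven endothelial tube area in a mixed cell culture, no cutoff stated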); conditions: VEGF-stimulated ADSC/ECFC co-culture, at 10 µM, stronger effect = higher value
[5] = glucagon-like peptide 1 release enhancers, primary assay, NCI-H716 cell line, NPC library (AID 1117341); conditions: NCI-H716 cells, at 10 µM, stronger effect = higher value; note: reference of the scale not given here
[6] = HCT116 colon cancer cell growth inhibition, primary screen, CellTiter-Glo luminescence, NPC library (AID 1117342;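 active = compounds that lower survival of HCT116 colon cancer cells in the luminescence readout, no numeric limit stated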); conditions: at 20 µM (top of the series)
[7] = CellTiter-Glo luminescent readout of SW480 viability loss, NPC library primary (AID 1117343;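 active = compounds that lower viability of the colon cancer cells in the luminescence readout, with no numeric limit stated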); conditions: CellTiter-Glo luminescence; at 20 µM (top of the series)
[8] = decreased DLD-1 cellular survival, CellTiter-Glo luminescent readout, NPC compound collection, primary HTS (AID 1117346;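 active = compounds that lower survival of DLD-1 colon cancer cells in the luminescence readout, no cutoff given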); conditions: DLD-1 viability, CellTiter-Glo luminescence; at 20 µM (top of the series)

| Structure (SMILES) | nuclear beta-catenin stimulation ([1]; at 10 µM) | nuclear beta-catenin stimulation ([1]; stimulation, at 2 µM) [%] | insulin secretion stimulation [2] | viability decrease [3] | tube area decrease [4] | GLP1 secretion stimulation [5] | inhibition of viability [6] | viability decrease (inhibition) [7] | viability decrease (inhibition) [8] |
| --- | --- | --- | --- | --- | --- | --- | --- | --- | --- |
| CCCCNCC(O)c1ccc(O)cc1 (centres undefined) | -0.1% (inactive) | 3.1 | 2.3% (inactive) | 0.3% (inactive) | 16.9% (inactive) | -2.1% (inactive) | 8% (inactive) | -1.7% (inactive) | -9.2% (inactive) |
| CC[N+]1(CC)CCC(OC(=O)C(O)(c2ccccc2)c2ccccc2)C1 (centres undefined) | -0.2% (inactive) | -1.8 | 3.25% (inactive) | 4.8% (inactive) | 1.2% (inactive) | 2.4% (inactive) | 4.2% (inactive) | -12.8% (inactive) | -6.4% (inactive) |
| C[N+](C)(C)CCOC(=O)C(O)(c1ccccc1)c1ccccc1 | -1.8% (inactive) | -0.5 | 1.1% (inactive) | 98.1% (active) | -29.2% (inactive) | -2.6% (inactive) | 96.5% (active) | 98.8% (active) | 102% (active) |
| O=C(O)COc1ccccc1 | 1.6% (inactive) | 0.3 | -2.7% (inactive) | -4.9% (inactive) | -5.1% (inactive) | 0.4% (inactive) | -0.7% (inactive) | -15.1% (inactive) | -15.4% (inactive) |
| CC(C)(C)NCC(O)c1cc(Cl)c(N)c(C(F)(F)F)c1 (centres undefined) | 0.4% (inactive) | 1 | -1.6% (inactive) | -16.8% (inactive) | -0.3% (inactive) | -2.3% (inactive) | 10.6% (inactive) | 5.9% (inactive) | -1.7% (inactive) |
| CC1=C(C(=O)O)N2C(=O)[C@@H](N)[C@H]2SC1 | -0.8% (inactive) | 0.3 | 0.4% (inactive) | 9.7% (inactive) | -6.3% (inactive) | 4.2% (inactive) | 13.3% (inactive) | 33.8% (inactive) | 21.2% (inactive) |
| Nc1ccccc1C(=O)O | 1.8% (inactive) | 1.3 | 0.9% (inactive) | -0.1% (inactive) | -2.6% (inactive) | 1.1% (inactive) | 6.4% (inactive) | 11.5% (inactive) | -8.85% (inactive) |
| O=C1c2ccccc2C(=O)C1C(=O)C(c1ccccc1)c1ccccc1 | 0.3% (inactive) | -0.1 | -2.2% (inactive) | 91.3% (active) | 78.8% (active) | -5% (inactive) | 44.8% (inactive) | 120% (active) | 99.3% (active) |
| CN1C(=O)NC(=O)C(C)(C2=CCCCC2)C1=O (centres undefined) | 1.5% (inactive) | 0.7 | -0.5% (inactive) | -11.4% (inactive) | 0.1% (inactive) | 0.1% (inactive) | -2.4% (inactive) | 18.4% (inactive) | -1.75% (inactive) |
| CC(=O)C1CCOC1=O (centres undefined) | -0.1% (inactive) | 1.2 | 3.7% (inactive) | 13.5% (inactive) | -5% (inactive) | 2.7% (inactive) | 16.7% (inactive) | 1.5% (inactive) | 1.4% (inactive) |
| O=C1OC(CCN2CCCCC2)OC1(c1ccccc1)c1ccccc1 (centres undefined) | 15% (inactive) | 0.5 | 5.9% (inactive) | 0.7% (inactive) | 6% (inactive) | 4.4% (inactive) | 1.1% (inactive) | 15% (inactive) | 92.8% (active) |
| CCN(CC)CCOC(=O)C(C)(c1ccccc1)c1ccccc1 | 1.1% (inactive) | 0.8 | 27.8% (active) | 36.8% (inactive) | 0.6% (inactive) | 8.1% (inactive) | 49.8% (inactive) | 22.2% (inactive) | 17.9% (inactive) |
| CCN1CCCC1CNC(=O)C(O)(c1ccccc1)c1ccccc1 (centres undefined) | 1.8% (inactive) | 1.9 | 8.1% (inactive) | -4.1% (inactive) | -2.9% (inactive) | -0.1% (inactive) | 10.9% (inactive) | 24.2% (inactive) | -4.5% (active) |
| CNC(=O)NC(O)C(Cl)(Cl)Cl (centres undefined) | -0.4% (inactive) | -0.2 | -1% (inactive) | -2.1% (inactive) | -28.9% (inactive) | 3.1% (inactive) | -4.4% (inactive) | 19.7% (inactive) | -1.55% (inactive) |
| O=c1oc2ccccc2c(O)c1C(CC(O)c1ccc(-c2ccc(Br)cc2)cc1)c1ccccc1 (centres undefined) | 8.3% (inactive) | 2.6 | 3.6% (inactive) | 100% (active) | 2.4% (inactive) | 23.9% (active) | 101% (active) | 122% (active) | 103% (active) |
| O=C(O)c1ccc(=O)[nH]c1 | 0.4% (inactive) | 0.8 | 2.6% (inactive) | 3.2% (inactive) | -2.4% (inactive) | -0.3% (inactive) | 7.7% (inactive) | -13.1% (inactive) | -3.9% (inactive) |
